Records with an inconclusive call do not appear. Activity calls are given as the source filed them. The calls were made as follows, unless noted: active = hit-call score of the fitted dose curve at least 0.9, where 1 is the maximum; inactive = score below 0.9.
What was measured:
[1] = biological target: human Retinoid X Receptor beta (RXRb), RXRB (gene 6257) (UniProt P28702); assay: ATG_RXRb_TRANS: Attagene TRANS-FACTORIAL HepG2 Assay for human Retinoid X Receptor beta (RXRb) (AID 2283013; active = hit-call score of the fitted dose curve at least 0.9, where 1 is the maximum)
human Retinoid X Receptor beta (RXRb), RXRB (gene 6257), sequence (P28702 whole entry, looked up, the tested form may be a part): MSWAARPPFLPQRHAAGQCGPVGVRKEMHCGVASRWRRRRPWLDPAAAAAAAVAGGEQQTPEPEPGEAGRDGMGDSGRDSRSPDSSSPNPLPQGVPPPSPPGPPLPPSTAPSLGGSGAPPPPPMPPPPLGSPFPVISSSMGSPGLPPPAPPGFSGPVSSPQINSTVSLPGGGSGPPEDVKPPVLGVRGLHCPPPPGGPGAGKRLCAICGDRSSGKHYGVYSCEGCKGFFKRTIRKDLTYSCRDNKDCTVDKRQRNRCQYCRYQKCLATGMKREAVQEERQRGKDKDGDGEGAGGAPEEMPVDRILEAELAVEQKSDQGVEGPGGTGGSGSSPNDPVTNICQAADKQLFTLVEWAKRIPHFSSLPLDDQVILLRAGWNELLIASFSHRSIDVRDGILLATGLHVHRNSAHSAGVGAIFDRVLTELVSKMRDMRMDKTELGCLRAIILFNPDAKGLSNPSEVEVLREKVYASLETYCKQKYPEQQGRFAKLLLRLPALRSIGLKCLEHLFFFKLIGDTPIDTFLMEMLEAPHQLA
How it was run: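 Read-out: reporter mRNA induction via RT-PCR plus capillary electrophoresis fluorescence, analysed as signal increase relative to DMSO. Cells were human HepG2, transiently transfected with GAL4-UAS reporter constructs and chimeric receptor-Gal4 fusions, dosed for 24 h.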

[2] = biological target: human Thyroid Receptor alpha (THRa1), THRA (gene 7067) (UniProt P10827); assay: ATG_THRa1_TRANS: Attagene TRANS-FACTORIAL HepG2 Assay for human Thyroid Receptor alpha (THRa1) (AID 2283014; active = hit-call score of the fitted dose curve at least 0.9, where 1 is the maximum)
human Thyroid Receptor alpha (THRa1), THRA (gene 7067), sequence (P10827 whole entry, looked up, the tested form may be a part): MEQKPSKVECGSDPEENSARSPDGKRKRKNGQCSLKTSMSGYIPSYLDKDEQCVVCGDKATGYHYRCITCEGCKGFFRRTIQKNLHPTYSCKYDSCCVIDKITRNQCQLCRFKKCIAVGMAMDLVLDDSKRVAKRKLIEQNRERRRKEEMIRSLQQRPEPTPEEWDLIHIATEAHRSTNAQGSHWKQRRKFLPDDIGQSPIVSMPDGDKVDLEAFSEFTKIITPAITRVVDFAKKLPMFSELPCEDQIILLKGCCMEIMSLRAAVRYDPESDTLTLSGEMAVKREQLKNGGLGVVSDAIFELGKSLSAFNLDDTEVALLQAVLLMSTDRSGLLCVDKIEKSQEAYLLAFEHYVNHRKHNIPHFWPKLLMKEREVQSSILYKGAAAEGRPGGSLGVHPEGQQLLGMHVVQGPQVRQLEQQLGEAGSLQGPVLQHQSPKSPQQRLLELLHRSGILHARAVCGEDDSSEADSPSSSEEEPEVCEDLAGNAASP
How it was run: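 Transcripts from GAL4-UAS-driven reporters, measured after 24 h compound exposure by RT-PCR plus capillary electrophoresis of 6-FAM-labeled fragments, were fitted for gain of signal relative to DMSO. Cells: transiently transfected HepG2 expressing NR-Gal4 chimeras.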

[3] = read-out: E-selectin (Homo sapiens) (UniProt P16581); assay: BSK_3C_Eselectin: BioMAP Diversity Plus: 3C Assay for Eselectin Biomarker Activity (AID 2283015); conditions: primary human endothelial cells (HUVEC); actives raise or lower the signal;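 also: cell surface E-selectin protein quantified by ELISA 24 h after dosing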
How it was run: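 E-selectin ELISA readout, fitted bidirectionally relative to DMSO, taken 24 h post-dosing in HUVEC cultures of the 3C system. Overt cytotoxicity tracked with sulforhodamine B staining of parallel wells.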

[4] = read-out: Interleukin-1 alpha (IL1a), IL1A (gene 3552); assay: BSK_BE3C_IL1a: BioMAP Diversity Plus: BE3C Assay for Interleukin-1 alpha (IL1a) Biomarker Activity (AID 2283016); conditions: primary human bronchial epithelial cells; actives raise or lower the signal
How it was run: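 ELISA read-out of IL-1a from human lung bronchial epithelial primary cells, 24 h post-dose. Gain or loss of signal fitted relative to DMSO negative control.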

[5] = read-out: Monocyte Chemoattractant Protein-1 (MCP1), CCL2 (gene 6347); assay: BSK_3C_MCP1: BioMAP Diversity Plus: 3C Assay for Monocyte Chemoattractant Protein-1 (MCP1) Biomarker Activity (AID 2283017); conditions: primary human endothelial cells (HUVEC); actives raise or lower the signal
How it was run: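 MCP-1 was measured by ELISA 24 h after dosing in primary HUVEC 3C cultures and fitted in both directions relative to DMSO; cytotoxicity was checked by SRB total-protein staining in parallel wells.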

[6] = read-out: Monocyte Chemoattractant Protein-1 (MCP1), CCL2 (gene 6347); assay: BSK_4H_MCP1: BioMAP Diversity Plus: 4H Assay for Monocyte Chemoattractant Protein-1 (MCP1) Biomarker Activity (AID 2283018); conditions: primary human endothelial cells (HUVEC); actives raise or lower the signal
How it was run: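 HUVEC primary cells, 24 h post-dose, MCP-1 by ELISA. Gain or loss of signal fitted bidirectionally vs DMSO baseline. Cytotoxicity: SRB stain (0.1% after 10% TCA fixation), read 560 nm, parallel cultures.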

[7] = read-out: Human Leukocyte Antigen - DR isotype (HLADR), HLA-DRA (gene 3122); assay: BSK_3C_HLADR: BioMAP Diversity Plus: 3C Assay for Human Leukocyte Antigen - DR isotype (HLADR) Biomarker Activity (AID 2283019); conditions: primary human endothelial cells (HUVEC); actives raise or lower the signal;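 as to outcome: ELISA of cell-surface HLA-DR on HUVEC 24 h after dosing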
How it was run: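 Bidirectional fitting against DMSO was applied to the HLA-DR ELISA signal from human umbilical vein endothelial cells, 24 h post-dose. Cytotoxicity came from parallel SRB total-protein staining; 3C proliferation was counted by SRB at 48 h.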

[8] = read-out: Interleukin-8 (IL8), CXCL8 (gene 3576); assay: BSK_3C_IL8: BioMAP Diversity Plus: 3C Assay for Interleukin-8 (IL8) Biomarker Activity (AID 2283020); conditions: primary human endothelial cells (HUVEC); actives raise or lower the signal
How it was run: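 HUVEC, 3C stimulation; 24 h compound exposure; IL-8 read by ELISA; gain or loss of signal fitted relative to DMSO control.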

[9] = read-out: Monokine induced gamma interferon (MIG), CXCL9 (gene 4283); assay: BSK_3C_MIG: BioMAP Diversity Plus: 3C Assay for Monokine induced gamma interferon (MIG) Biomarker Activity (AID 2283021); conditions: primary human endothelial cells (HUVEC); actives raise or lower the signal
How it was run: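 HUVEC, 3C system; 24 h chemical exposure; MIG by ELISA; bidirectional fit vs DMSO baseline.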

[10] = biological target: human Vitamin D Receptor (VDR), VDR (gene 7421) (UniProt P11473); assay: ATG_VDR_TRANS: Attagene TRANS-FACTORIAL HepG2 Assay for human Vitamin D Receptor (VDR) (AID 2283022; active = hit-call score of the fitted dose curve at least 0.9, where 1 is the maximum)
human Vitamin D Receptor (VDR), VDR (gene 7421), sequence (P11473 whole entry, looked up, the tested form may be a part): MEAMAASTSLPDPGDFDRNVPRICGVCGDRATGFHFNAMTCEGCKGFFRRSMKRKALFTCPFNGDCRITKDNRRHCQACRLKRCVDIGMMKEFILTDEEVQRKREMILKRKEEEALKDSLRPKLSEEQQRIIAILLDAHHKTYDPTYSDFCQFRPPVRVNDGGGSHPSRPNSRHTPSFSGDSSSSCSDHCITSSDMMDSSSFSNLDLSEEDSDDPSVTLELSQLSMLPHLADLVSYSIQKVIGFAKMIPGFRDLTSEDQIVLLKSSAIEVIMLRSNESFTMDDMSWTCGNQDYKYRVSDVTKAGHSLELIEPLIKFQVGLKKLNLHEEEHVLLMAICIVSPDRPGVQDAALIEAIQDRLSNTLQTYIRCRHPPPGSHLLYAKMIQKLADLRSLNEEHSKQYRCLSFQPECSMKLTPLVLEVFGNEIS
How it was run: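 Transactivation by an exogenous VDR-Gal4 chimera in transiently transfected HepG2 cells was measured as reporter transcript level 24 hours after chemical treatment. RT-PCR products were analysed by capillary electrophoresis and fitted in the positive direction relative to DMSO.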

[11] = BSK_3C_SRB: Viability Assessment in the BioMAP Diversity Plus: 3C Assay (AID 2283023); conditions: primary human endothelial cells (HUVEC);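 also: fitted both ways against DMSO so a hit may be signal rise or drop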
How it was run: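 Cytotoxicity readout in parallel HUVEC 3C cultures: after 24 h compound exposure, cells fixed with 10% TCA, stained with 0.1% SRB and read at 560 nm. Gain or loss relative to DMSO fitted.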

[12] = read-out: Matrix Metallopeptidase 1 (MMP1), MMP1 (gene 4312); assay: BSK_BE3C_MMP1: BioMAP Diversity Plus: BE3C Assay for Matrix Metallopeptidase 1 (MMP1) Biomarker Activity (AID 2283024); conditions: primary human bronchial epithelial cells; actives raise or lower the signal
How it was run: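 ELISA read-out of MMP1 in human lung bronchial epithelial primary cultures, 24 h post-dose; bidirectional curve fit vs DMSO baseline, gain or loss of signal scored.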

[13] = BSK_3C_Vis: BioMAP Diversity Plus: 3C Assay for Morphology Visualization (AID 2283025); conditions: primary human endothelial cells (HUVEC);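 also: fitted both ways so gain or loss versus DMSO counts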;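 as to AC50: light microscopy image of cell morphology used as background control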
How it was run: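 HUVEC, 3C system; light microscopy of morphology at 24 h post-dose. Bidirectional fit vs DMSO baseline. Secondary readout, background-control function.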

[14] = read-out: Pselectin, SELP (gene 6403); assay: BSK_4H_Pselectin: BioMAP Diversity Plus: 4H Assay for Pselectin Biomarker Activity (AID 2283026); conditions: primary human endothelial cells (HUVEC); actives raise or lower the signal
How it was run: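 HUVEC, 24 h chemical exposure; P-selectin read by ELISA. Bidirectional curve fit vs DMSO baseline; gain or loss of signal scored.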

[15] = BSK_4H_SRB: Viability Assessment in the BioMAP Diversity Plus: 4H Assay (AID 2283027); conditions: primary human endothelial cells (HUVEC);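 also: cells exposed to compound for 24 h before staining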
How it was run: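 Cytotoxicity read-out in primary human endothelial cells: after 24 h compound exposure, cells were TCA-fixed (10%), stained with 0.1% SRB and absorbance taken at 560 nm. Values fitted in both directions relative to DMSO.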

[16] = BSK_BE3C_SRB: Viability Assessment in the BioMAP Diversity Plus: BE3C Assay (AID 2283028); conditions: primary human bronchial epithelial cells
How it was run: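 Cytotoxicity read-out: SRB (0.1%) staining of TCA-fixed (10%) human lung bronchial epithelial cells, absorbance 560 nm, 24 h post-dosing. Curves fitted both directions relative to DMSO.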

[17] = read-out: Thrombomodulin, THBD (gene 7056); assay: BSK_3C_Thrombomodulin: BioMAP Diversity Plus: 3C Assay for Thrombomodulin Biomarker Activity (AID 2283029); conditions: primary human endothelial cells (HUVEC); actives raise or lower the signal
How it was run: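 HUVEC, 3C conditions; compound 24 h; thrombomodulin by ELISA; bidirectional curve fit vs DMSO baseline; parallel SRB total-protein staining for cytotoxicity.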

[18] = read-out: Urokinase-type plasminogen activator receptor (uPAR), PLAUR (gene 5329); assay: BSK_4H_uPAR: BioMAP Diversity Plus: 4H Assay for Urokinase-type plasminogen activator receptor (uPAR) Biomarker Activity (AID 2283030); conditions: primary human endothelial cells (HUVEC); actives raise or lower the signal
How it was run: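 uPAR level read by ELISA on HUVEC cultures (BioMAP 4H) 24 h post-dosing, analyzed for gain or loss relative to DMSO. Parallel SRB staining assessed overt cytotoxicity.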

[19] = biological target: human RAR-related Orphan Receptor gamma (RORg), RORC (gene 6097) (UniProt P51449); assay: ATG_RORg_TRANS: Attagene TRANS-FACTORIAL HepG2 Assay for human RAR-related Orphan Receptor gamma (RORg) (AID 2283011; active = hit-call score of the fitted dose curve at least 0.9, where 1 is the maximum)
human RAR-related Orphan Receptor gamma (RORg), RORC (gene 6097), sequence (P51449 whole entry, looked up, the tested form may be a part): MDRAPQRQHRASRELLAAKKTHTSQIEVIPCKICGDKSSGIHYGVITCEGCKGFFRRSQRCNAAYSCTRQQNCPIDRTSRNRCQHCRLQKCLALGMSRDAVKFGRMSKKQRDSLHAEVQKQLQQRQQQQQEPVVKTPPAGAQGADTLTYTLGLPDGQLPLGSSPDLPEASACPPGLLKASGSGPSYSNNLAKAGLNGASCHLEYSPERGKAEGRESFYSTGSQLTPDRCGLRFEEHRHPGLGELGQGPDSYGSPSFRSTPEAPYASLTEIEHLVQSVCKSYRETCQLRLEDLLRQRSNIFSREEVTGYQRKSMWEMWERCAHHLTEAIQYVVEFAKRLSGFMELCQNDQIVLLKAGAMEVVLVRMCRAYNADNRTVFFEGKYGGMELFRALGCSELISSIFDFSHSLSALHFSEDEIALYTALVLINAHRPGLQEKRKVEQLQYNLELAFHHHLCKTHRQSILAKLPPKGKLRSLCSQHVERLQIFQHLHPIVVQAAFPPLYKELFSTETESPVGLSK
How it was run: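 Reporter transcripts from a transfected RORg-GAL4 chimera in HepG2 cells were quantified 24 h after dosing by RT-PCR, 6-FAM labelling, HpaI digestion and capillary electrophoresis; increases over DMSO baseline were fitted.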

E-selectin (Homo sapiens), sequence (P16581 whole entry, looked up): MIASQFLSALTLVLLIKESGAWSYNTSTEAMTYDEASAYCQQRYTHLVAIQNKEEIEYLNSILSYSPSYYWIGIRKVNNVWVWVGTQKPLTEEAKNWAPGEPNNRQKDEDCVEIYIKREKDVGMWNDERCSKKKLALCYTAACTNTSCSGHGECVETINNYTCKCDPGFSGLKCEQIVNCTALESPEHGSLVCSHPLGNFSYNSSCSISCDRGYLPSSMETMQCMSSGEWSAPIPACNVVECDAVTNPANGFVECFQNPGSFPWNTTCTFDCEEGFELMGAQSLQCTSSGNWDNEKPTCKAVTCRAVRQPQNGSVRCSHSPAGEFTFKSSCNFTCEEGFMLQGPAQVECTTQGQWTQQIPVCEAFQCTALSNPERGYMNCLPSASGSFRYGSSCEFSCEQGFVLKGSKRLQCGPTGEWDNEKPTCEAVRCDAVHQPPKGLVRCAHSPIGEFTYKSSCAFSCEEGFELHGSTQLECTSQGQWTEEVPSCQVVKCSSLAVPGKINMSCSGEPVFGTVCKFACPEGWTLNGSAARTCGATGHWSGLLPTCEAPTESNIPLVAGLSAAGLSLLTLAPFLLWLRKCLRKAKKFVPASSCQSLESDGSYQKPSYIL

With `COP(=S)(OC)Oc1ccc([N+](=O)[O-])c(C)c1` the outcome [1] was “inactive”, the outcome [2] was “inactive” and the outcome [3] was “inactive”. The outcome [4] was “inactive”, the AC50 [5] was 30.8 µM (active) and the outcome [6] was “inactive”. The AC50 [7] was 20 µM (active), the outcome [8] was “inactive” and the outcome [9] was “inactive”. The outcome [10] was “inactive”, the AC50 [11] was 16.5 µM (active) and the outcome [12] was “inactive”. The AC50 [13] was 39 µM (active), the outcome [14] was “inactive” and the outcome [15] was “inactive”. For the same compound, the outcome [16] was “inactive”, the outcome [17] was “inactive” and the outcome [18] was “inactive”.
For `CCOC(=O)C(C)OC(=O)c1cc(Oc2ccc(C(F)(F)F)cc2Cl)ccc1[N+](=O)[O-]` (stereo not given), the outcome [1] was “inactive”, the outcome [2] was “inactive” and the outcome [3] was “inactive”. For the same compound, the outcome [4] was “inactive”, the AC50 [5] was 10.6 µM (active) and the AC50 [6] was 6.5 µM (active). The AC50 [7] was 3.97 µM (active), the outcome [8] was “inactive” and the outcome [9] was “inactive”. The AC50 [11] was 13.3 µM (active), the outcome [12] was “inactive” and the outcome [13] was “inactive”. The outcome [14] was “inactive”, the outcome [16] was “inactive” and the outcome [17] was “inactive”. For the same compound, the AC50 [18] was 10 µM (active).
With `COP(=O)(OC)O/C(C)=C/C(=O)N(C)C` the outcome [19] was “inactive”, the outcome [2] was “inactive” and the outcome [3] was “inactive”. For the same compound, the outcome [4] was “inactive”, the outcome [5] was “inactive” and the outcome [6] was “inactive”. For the same compound, the outcome [7] was “inactive”, the outcome [8] was “inactive” and the outcome [9] was “inactive”. The outcome [11] was “inactive”, the outcome [12] was “inactive” and the outcome [13] was “inactive”. For the same compound, the outcome [14] was “inactive”, the outcome [16] was “inactive” and the outcome [17] was “inactive”. For the same compound, the outcome [18] was “inactive”.

Reference: PubChem BioAssay (EPA / NIEHS)
